Measured values reported in PubChem BioAssay (EPA / NIEHS).
Active and inactive are the calls of the source. How the source made its calls: active means hit-call score of the fitted dose curve at least 0.9, where 1 is the maximum; inactive means score below 0.9.

Assays:
[1] = target: Paired box protein Pax-6 (Homo sapiens) (UniProt P26367); experiment: ATG_Pax6_CIS: Attagene CIS-FACTORIAL HepG2 Assay for human Paired Box 6 (PAX6) (AID 2282956); conditions: HepG2 CIS-FACTORIAL PAX6 reporter transcription, RNA readout; actives raise or lower the signal
In short: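 Multiplexed cis-reporter HepG2 system; 24 h treatment; reporter mRNA read by RT-PCR/CE fluorescence; bidirectional fit vs DMSO.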

[2] = ATG_PXRE_CIS: Attagene CIS-FACTORIAL HepG2 Assay for human Pregnane X Receptor Element (PXRE) (AID 2282957); conditions: HepG2 Attagene CIS-FACTORIAL PXRE reporter, mRNA; actives raise or lower the signal
In short: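 HepG2 cells transiently transfected with cis-regulated multiple reporter transcription units; endogenous factor activity measured as reporter mRNA 24 h after dosing. RT-PCR, fluorescent primer extension, HpaI digestion, capillary electrophoresis; bidirectional fit versus DMSO baseline.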

[3] = ATG_PPRE_CIS: Attagene CIS-FACTORIAL HepG2 Assay for human Peroxisome Proliferator-activated Response Element (PPRE) (AID 2282958); conditions: HepG2 PPRE cis-element reporter, Attagene transcription factor profiling; actives raise or lower the signal
In short: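 Measured endpoint: PPRE-controlled reporter mRNA, detected by RT-PCR and capillary electrophoresis fluorescence, from transiently transfected HepG2 cells 24 h after dosing. Curves fitted in both directions using DMSO baseline.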

[4] = ATG_RORE_CIS: Attagene CIS-FACTORIAL HepG2 Assay for human RAR-related Orphan Receptor Element (RORE) (AID 2282959); conditions: HepG2 Attagene cis-factorial RORE reporter, mRNA; actives raise or lower the signal
In short: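 Transiently transfected HepG2 reporter cells were treated 24 h. Reporter transcripts were detected by RT-PCR and capillary electrophoresis, with bidirectional fitting against DMSO.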

[5] = ATG_Sox_CIS: Attagene CIS-FACTORIAL HepG2 Assay for human SRY-box transcription factor (SOX) (AID 2282960); conditions: HepG2 Attagene cis-factorial SOX reporter, mRNA; actives raise or lower the signal
In short: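 Gain- or loss-of-signal endpoint, fitted bidirectionally with DMSO as negative control. Based on reporter mRNA from transfected HepG2 cells harvested 24 h post-treatment and quantified via RT-PCR and capillary electrophoresis.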

[6] = target: Transcription factor Sp1 (Homo sapiens) (UniProt P08047); experiment: ATG_Sp1_CIS: Attagene CIS-FACTORIAL HepG2 Assay for human Specificity Protein 1 (Sp1) (AID 2282961); conditions: HepG2 Sp1 cis-reporter transcription, actives raise or lower the signal
In short: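 Endpoint reflects endogenous Sp1 transcriptional activity, not an exogenous fusion protein: HepG2 cells with transfected cis-regulated reporters, 24 h dosing, RT-PCR/capillary electrophoresis mRNA read-out, DMSO-normalised bidirectional fit.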

[7] = ATG_SREBP_CIS: Attagene CIS-FACTORIAL HepG2 Assay for human Sterol Regulatory Element Binding (SREBP) (AID 2282962); conditions: HepG2 Attagene cis-factorial SREBP reporter, mRNA; actives raise or lower the signal
In short: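 mRNA induction of transfected cis-promoter reporters in HepG2 cells, 24 h post-dose. Detection: RT-PCR with 6-FAM-labelled products, HpaI digest, capillary electrophoresis. DMSO served as negative control and baseline.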

[8] = target: Signal transducer and activator of transcription 3 (Homo sapiens) (UniProt P40763); experiment: ATG_STAT3_CIS: Attagene CIS-FACTORIAL HepG2 Assay for human Signal Transducer and Activator of Transcription 3 (STAT3) (AID 2282963); conditions: HepG2, Attagene cis-factorial STAT3 reporter transcription; actives raise or lower the signal
In short: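 Transcript-level reporter assay. HepG2 transient MRTU transfection, 24 h exposure, fluorescence detection after RT-PCR and CE; DMSO baseline.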

[9] = ATG_TA_CIS: Attagene CIS-FACTORIAL HepG2 Assay for human TA Basal Promoter (AID 2282964); conditions: HepG2 Attagene CIS-factorial TA basal promoter reporter; actives raise or lower the signal
In short: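 Transfected HepG2, 24 h compound exposure; RNA → RT-PCR → FAM primer extension → HpaI cut → CE fluorescence. Gain/loss-of-signal fitted against DMSO negative control. Background-control readout.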

[10] = ATG_TCF_b_cat_CIS: Attagene CIS-FACTORIAL HepG2 Assay for human T-Cell-Factor with beta-catenin (TCF/b-cat) (AID 2282965); conditions: HepG2 TCF/beta-catenin cis-reporter transcription, actives raise or lower the signal
In short: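 Using capillary electrophoresis as the read-out, labelled reporter cDNA fragments from transiently transfected HepG2 were sized and quantified. Exposure lasted 24 hours; activity in either direction was referenced to DMSO.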

Sequence of Transcription factor Sp1 (Homo sapiens) (P08047 whole entry, looked up, the tested form may be a part): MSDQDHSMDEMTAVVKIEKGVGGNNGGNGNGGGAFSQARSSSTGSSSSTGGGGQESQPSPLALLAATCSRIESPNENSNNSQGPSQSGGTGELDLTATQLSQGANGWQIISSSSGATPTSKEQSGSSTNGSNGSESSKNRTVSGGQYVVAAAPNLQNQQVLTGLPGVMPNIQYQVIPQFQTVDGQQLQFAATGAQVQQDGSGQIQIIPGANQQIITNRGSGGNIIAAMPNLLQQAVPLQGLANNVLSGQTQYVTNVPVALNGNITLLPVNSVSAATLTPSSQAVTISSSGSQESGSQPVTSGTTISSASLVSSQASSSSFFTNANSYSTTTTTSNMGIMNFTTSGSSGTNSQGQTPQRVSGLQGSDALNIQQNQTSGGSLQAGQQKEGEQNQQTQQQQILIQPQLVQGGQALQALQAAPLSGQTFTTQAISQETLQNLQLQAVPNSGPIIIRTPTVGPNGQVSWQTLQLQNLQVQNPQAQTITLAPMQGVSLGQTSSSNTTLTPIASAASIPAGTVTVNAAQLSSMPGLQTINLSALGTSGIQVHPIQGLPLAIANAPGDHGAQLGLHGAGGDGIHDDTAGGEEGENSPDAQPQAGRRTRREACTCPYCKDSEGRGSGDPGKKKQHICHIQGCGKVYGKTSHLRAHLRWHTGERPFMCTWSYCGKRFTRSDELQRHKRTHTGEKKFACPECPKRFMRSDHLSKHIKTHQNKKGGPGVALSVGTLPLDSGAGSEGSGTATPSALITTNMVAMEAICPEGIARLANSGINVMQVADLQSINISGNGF
Sequence of Signal transducer and activator of transcription 3 (Homo sapiens) (P40763 whole entry, looked up): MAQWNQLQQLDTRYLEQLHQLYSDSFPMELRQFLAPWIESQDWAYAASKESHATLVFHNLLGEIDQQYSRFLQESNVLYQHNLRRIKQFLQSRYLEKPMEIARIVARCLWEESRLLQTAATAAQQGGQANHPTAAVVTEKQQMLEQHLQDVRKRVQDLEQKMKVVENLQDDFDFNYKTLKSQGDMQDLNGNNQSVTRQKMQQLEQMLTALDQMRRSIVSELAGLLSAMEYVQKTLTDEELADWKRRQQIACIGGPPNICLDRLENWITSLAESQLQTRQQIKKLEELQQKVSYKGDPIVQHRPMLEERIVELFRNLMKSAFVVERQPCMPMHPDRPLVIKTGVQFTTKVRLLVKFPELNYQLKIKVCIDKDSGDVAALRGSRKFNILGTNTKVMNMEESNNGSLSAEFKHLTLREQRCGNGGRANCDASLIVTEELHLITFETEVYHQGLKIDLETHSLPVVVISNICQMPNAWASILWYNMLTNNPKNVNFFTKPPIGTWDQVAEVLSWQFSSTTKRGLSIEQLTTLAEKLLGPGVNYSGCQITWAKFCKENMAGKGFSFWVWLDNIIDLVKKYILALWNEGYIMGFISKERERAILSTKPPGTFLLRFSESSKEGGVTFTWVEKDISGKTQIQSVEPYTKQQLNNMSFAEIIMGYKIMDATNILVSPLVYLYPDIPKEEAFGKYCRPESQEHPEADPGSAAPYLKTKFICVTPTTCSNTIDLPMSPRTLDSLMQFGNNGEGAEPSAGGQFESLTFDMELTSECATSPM
Sequence of Paired box protein Pax-6 (Homo sapiens) (P26367 whole entry, looked up): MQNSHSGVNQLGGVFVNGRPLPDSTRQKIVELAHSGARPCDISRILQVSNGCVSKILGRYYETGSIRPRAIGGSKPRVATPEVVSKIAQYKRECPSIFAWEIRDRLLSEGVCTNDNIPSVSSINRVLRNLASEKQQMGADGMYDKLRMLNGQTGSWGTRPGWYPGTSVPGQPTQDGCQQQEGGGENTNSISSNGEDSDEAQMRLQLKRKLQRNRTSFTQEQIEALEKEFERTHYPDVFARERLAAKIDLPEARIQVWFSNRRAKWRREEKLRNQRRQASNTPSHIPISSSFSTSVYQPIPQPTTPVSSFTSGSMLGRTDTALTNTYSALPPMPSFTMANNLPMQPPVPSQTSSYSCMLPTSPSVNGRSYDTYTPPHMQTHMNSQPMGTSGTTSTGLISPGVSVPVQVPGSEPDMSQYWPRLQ

SMILES	outcome [1]	AC50 [2]	outcome [3]	outcome [4]	outcome [5]	outcome [6]	outcome [7]	outcome [8]	outcome [9]	outcome [10]	outcome [2]	AC50 [3]	AC50 [1]	AC50 [8]	AC50 [10]
CC(C)=CCCC(C)C=O (stereo not given)	inactive	8.29 µM (active)	inactive	inactive	inactive	inactive	inactive	inactive	inactive	inactive					
Cc1ccccc1C	inactive	36.5 µM (active)	inactive	inactive	inactive	inactive	inactive	inactive	inactive	inactive					
O=C1CCCC(=O)O1	inactive		inactive	inactive	inactive	inactive	inactive	inactive	inactive	inactive	inactive				
c1ccc(CCCc2ccncc2)cc1	inactive	27 µM (active)	inactive	inactive	inactive	inactive	inactive	inactive	inactive	inactive					
CC(=O)OC(C)C	inactive	100 µM (active)	inactive	inactive	inactive	inactive	inactive	inactive	inactive	inactive					
COC(=O)/C=C/C(C)=C\C=C\C(C)=C\C=C\C=C(C)\C=C\C=C(C)\C=C\C(=O)O	inactive	60.8 µM (active)	inactive	inactive	inactive	inactive	inactive	inactive	inactive	inactive					
CCOCC(=O)O	inactive	72 µM (active)	inactive	inactive	inactive	inactive	inactive	inactive	inactive	inactive					
CC(C)(C)C(=O)CCc1ccc(Cl)cc1	inactive	9.79 µM (active)	inactive	inactive	inactive	inactive	inactive	inactive	inactive	inactive					
FC(F)(F)C(=NOCC1OCCO1)c1ccc(Cl)cc1	inactive	12.1 µM (active)		inactive	inactive	inactive	inactive	inactive	inactive	inactive		130 µM (active)			
C=CC(=O)OCC(Br)CBr (stereo not given)			inactive	inactive	inactive	inactive	inactive		inactive		inactive		34.5 µM (active)	121 µM (active)	44.2 µM (active)
Cc1ccc2c(c1)C(=O)c1ccccc1C2=O	inactive	6.22 µM (active)	inactive	inactive	inactive	inactive	inactive	inactive	inactive	inactive					
O=Nc1ccc(O)cc1	inactive		inactive	inactive	inactive	inactive	inactive	inactive	inactive	inactive	inactive				
